From PubChem BioAssay (NCATS)
Results filed as inconclusive are left out. Entries that show only a call come without a potency. Active and inactive are the calls of the source. Calls come from the whole dose curve; as a rule, active = well fitted inhibition curve with a large enough effect; inconclusive = small, poorly fitted or top-dose-only effect; inactive = no such curve, though single readings can be large or run the other way.

Test: Counterscreen for APE1 Inhibitors: Fluorescent Dye Displacement Validation Assay (AID 1707)
Conditions: fluorescent dye displacement from DNA; series mostly up to 57.1 µM
Source text: In order to distinguish true inhibitors of DNA-processing enzymes from promiscuous DNA-binding compounds among screening assay hits, we developed a homogeneous and miniaturized assay based on fluorescent dye displacement test as originally described by Tse and Boger (Accounts of Chemical Research (2004) 37: 61-69). The assay is based on the strong enhancement of fluorescence when Thiazole Orange (ThO) binds to double-stranded DNA: conversely, in the presence of a DNA-binding compound, Thiazole Orange is displaced from the DNA and its fluorescence is reduced.
Buffer. 50 mM Tris-HCl (pH7.5) containing 50mM NaCl, 2 mM MgCl2, and 0.01% Tween-20.
Buffer containing 250 nM ThO in columns 3 and 4 as negative control (no dsDNA).
Reaction mixture: 250 nM ThO and 50 nM dsDNA at final concentration dispensed throughout the plate: in columns 1, 2, 5-48. Column 1 is neutral (100% activity).
5''TAMRA- TC ACC FTC GTA CGA CTC
3'' AG TGG GAG CAT GCT GAG
where F denotes tetrahydrofuran.
Control: Pintool transfer of control compound WB64 (W4761, Sigma-Aldrich) to column 2 of all assay plates as a two-fold 16-point dilution in duplicate (concentration range 5.75 uM - 0.175 nM).
Four uL of reaction mixtures were dispensed to 1536-well Greiner black solid bottom plates. Compounds (23 nL) were transferred […] in order to measure the endpoint fluorescence using 480 nm excitation and 540 nm emission fluorescence protocol.
Potency is the fitted concentration of half-maximal effect.

Structure (SMILES) | Potency
c1cnc2c(c1)ccc1cccnc12 | inactive
CCCCCCCCCCCCCCCCCC(=O)OC(CC(=O)O)C[N+](C)(C)C (stereo not given) | inactive
CCCCC/C=C\CC(O)/C=C/c1cccc(CC(O)CCCCO)n1 (stereo not given) | inactive
OCC1O[C@H](O)C(Cl)C(O)C1O (stereo not given in full) | inactive
O=Nc1ccc2oc(=O)ccc2c1 | inactive
C#CCN1C(C)=C(C(=O)OC)C(c2cccc([N+](=O)[O-])c2)C(C(=O)OCC)=C1C (stereo not given) | inactive
O=C(O)CC[C@@H](C(=O)O)N1C(=O)c2ccccc2C1=O | inactive
O=C(O)[C@@H]1C[C@@H](C(=O)O)N1 | inactive
COc1ccccc1N1CCN(CCCCNS(=O)(=O)c2cccc3c(N(C)C)cccc23)CC1 | inactive
CCCCN1CCC(n2c(=O)[nH]c3ccccc32)CC1 | inactive
N.N.O=C(O)C1(C(=O)O)CCC1.[Pt] | inactive
C[N+](C)(CCCCCC[N+](C)(C)CCCN1C(=O)c2cccc3cccc(c23)C1=O)CCCN1C(=O)c2cccc3cccc(c23)C1=O | 5.62 µM (active)
O=C(O)CNC(=O)C(CS)Cc1ccccc1 (stereo not given) | inactive
COc1ccccc1CNCCCCCCNCCCCCCCCNCCCCCCNCc1ccccc1OC | inactive
O=C(Nc1ccccc1)c1cc([N+](=O)[O-])ccc1Cl | inactive
COc1ccc(NC(=O)/C=C/c2ccc(Cl)cc2)cc1 | inactive
N[C@@H](CC(=O)O)C(=O)O | inactive
CN1CCc2cccc3c2C1Cc1ccc(O)c(O)c1-3 (stereo not given) | inactive
Oc1ccccc1O | inactive
CC(C)NC[C@H](O)COc1cccc2[nH]ccc12 | inactive

Structure (SMILES) | Potency
COc1cc(C(O)CO)ccc1OS(=O)(=O)O (stereo not given) | inactive
COc1cccc(OC)c1OCCNCC1COc2ccccc2O1 (stereo not given) | inactive
CCCCCCCCCCCCCCCC(=O)OC(CC(=O)O)C[N+](C)(C)C (stereo not given) | inactive
CC(COc1ccc(/C=C/c2ccccc2)cc1)[N+](C)(C)C (stereo not given) | inactive
O=C(O)c1cc(=O)c2ccccc2[nH]1 | inactive
Cc1ccccc1CNc1ncnc2c1ncn2C1OC(CO)C(O)C1O (stereo not given) | inactive
CN1[C@@H](CC(=O)c2ccccc2)CCC[C@H]1C[C@H](O)c1ccccc1 | inactive
Clc1ccc(N2CCN(Cc3c[nH]c4ncccc34)CC2)cc1 | inactive
CN1CCc2cc(O)c(O)cc2C(c2ccccc2)C1 (stereo not given) | inactive
CC(C)NCC(O)COc1cccc2ccccc12 (stereo not given) | inactive
Nc1ccn([C@@H]2O[C@H](CO)[C@@H](O)[C@@H]2O)c(=O)n1 | inactive
CN1C2CCC1CC(OC(=O)C(O)c1ccccc1)C2 (stereo not given) | inactive
COC(=O)c1c(C)[nH]c(C)c1C(=O)c1ccccc1Cc1ccccc1 | inactive
COc1cccc(C(=O)NCCN2CCN(c3ccc(Cl)cc3)CC2)c1 | inactive
O=S(=O)(c1cccc2c(I)cccc12)N1CCCNCC1 | inactive
NCCNC(=O)c1ncsc1-c1cccc(F)c1 | inactive
CN1CCc2cc(NC(=O)Nc3cccnc3)ccc21 | inactive
CCCCCC(O)c1cccc(OCc2ccc3ccccc3n2)c1 (stereo not given) | inactive
Cn1c(=O)c2[nH]c(-c3ccccc3)nc2n(C)c1=O | inactive
CN1CCC[C@H]1c1cccnc1 | inactive
